In the library only some 7% were active in any assay of this set; here they are far more common.
PLK1 PBD block = qHTS for Inhibitors of PLK1-PDB (polo-like kinase 1 - polo-box domain): Primary Screen; Plk1 PBD binding of FITC phosphopeptide, fluorescence polarization; Potency, µM, most hits filed as inhibitors; hit rate 2.8% among 360,000; also: series mostly up to about 57 µM; nearly all actives have a fitted effect of over 65% in size
KAT2A inh = qHTS Assay for Inhibitors of GCN5L2 | Histone acetyltransferase KAT2A (Homo sapiens), Q92830 | GCN5L2 HAT assay, ThioGlo1 CoA-SH fluorescence | Potency, µM (top dose mostly 58.9 µM), hits mostly inhibitors | hit rate 0.21% among 390,000
Target sequence (Q92830 whole entry, looked up): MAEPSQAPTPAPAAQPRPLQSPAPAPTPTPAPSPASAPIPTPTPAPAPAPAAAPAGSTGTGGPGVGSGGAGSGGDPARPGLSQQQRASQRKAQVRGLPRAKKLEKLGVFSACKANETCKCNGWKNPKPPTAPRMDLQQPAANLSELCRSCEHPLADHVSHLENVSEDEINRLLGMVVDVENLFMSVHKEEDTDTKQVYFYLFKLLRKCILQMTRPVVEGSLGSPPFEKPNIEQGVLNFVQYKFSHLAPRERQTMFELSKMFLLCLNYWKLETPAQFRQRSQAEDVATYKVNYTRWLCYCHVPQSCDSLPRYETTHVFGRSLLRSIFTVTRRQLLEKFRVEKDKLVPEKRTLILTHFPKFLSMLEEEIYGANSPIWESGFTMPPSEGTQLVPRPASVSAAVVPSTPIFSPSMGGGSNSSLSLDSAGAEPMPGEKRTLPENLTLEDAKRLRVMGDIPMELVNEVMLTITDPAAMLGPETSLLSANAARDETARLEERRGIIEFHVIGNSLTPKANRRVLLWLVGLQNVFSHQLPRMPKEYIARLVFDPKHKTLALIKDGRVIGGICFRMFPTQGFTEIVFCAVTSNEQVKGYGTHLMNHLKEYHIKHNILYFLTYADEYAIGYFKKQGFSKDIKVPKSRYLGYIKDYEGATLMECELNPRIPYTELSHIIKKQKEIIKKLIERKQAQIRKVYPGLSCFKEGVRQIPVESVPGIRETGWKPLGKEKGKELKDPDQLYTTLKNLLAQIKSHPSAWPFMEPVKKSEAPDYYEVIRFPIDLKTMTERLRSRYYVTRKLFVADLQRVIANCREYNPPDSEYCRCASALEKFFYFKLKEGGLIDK
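Enzyme at 20nM final was mixed with library compounds for 15 min at room temperature. Peptide H3(1-25) at 75uM, acetyl-CoA at 70uM and ThioGlo1 at 50uM were then added. Plates were read immediately and after 20 min (Ex340nm/Em540nm).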
HP1b binding inh = HTS for Inhibitors of HP1-beta Chromodomain Interactions with Methylated Histone Tails; AID 540317, 2011; AlphaScreen HP1-beta / biotin-H3K9me3 peptide binding; hit rate 0.56% among 390,000; Chromobox protein homolog 1 (Homo sapiens), P83916; Potency, µM (titrated, usually from 114 µM), most hits filed as inhibitors; also: nearly all actives have a fitted effect of over 70% in size
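HP1-beta protein (50 nM final) preincubated 30 min at room temperature with biotinylated H3(1-18)K9me3 peptide (50 nM) in PBS pH 7.4, 0.01% Tween-20, then compound added for 30 min. AlphaScreen streptavidin donor/nickel chelate acceptor beads (10 ug/mL final), 30 min dark, luminescence read.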
PI5P4Ka inh = qHTS for Inhibitors of phosphatidylinositol 5-phosphate 4-kinase (PI5P4K). PI5P4Kalpha enzyme, ADP-Glo luminescence, 60 min; active compounds read low. max response, %. hit rate 1.2% among 330,000. AID 652105, 2013. Phosphatidylinositol 5-phosphate 4-kinase type-2 alpha (Homo sapiens), P48426; active = max response of -50% or lower; inconclusive = between -30% and -50%; inactive = -30% or higher; also: value at the top dose of about 77 µM
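PI5P4Kalpha ADP-Glo assay; 5 microM ATP final; 60 min RT reaction; HEPES pH 7.4/EGTA/CHAPS, 5% DMSO; controls lacking substrate or enzyme; luminescent end-point.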
BAZ2B inh = qHTS Assay for Inhibitors of BAZ2B. Bromodomain adjacent to zinc finger domain protein 2B (Homo sapiens), Q9UIF8. Potency, µM (top dose mostly 114 µM), usual class: inhibitors. hit rate 4.4% among 360,000. AID 504333, 2011. AlphaScreen BAZ2B-H3K14Ac peptide displacement; also: nearly all actives have a fitted effect of over 60% in size
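AlphaScreen displacement of biotin-H3(5-23)K14Ac peptide (50 nM final) from BAZ2B (50 nM final) in PBS pH 7.4, 0.01% Tween-20; complex preformed 30 min RT, then compounds (top 110 uM) 30 min RT, beads 20 min dark.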
JMJD2A Tudor inh = qHTS Assay for Inhibitors of JMJD2A-Tudor Domain; AlphaScreen JMJD2A-Tudor / H3K4me3 peptide binding; Potency, µM (series often up to 114 µM), most hits filed as inhibitors; hit rate 4.4% among 390,000; also: nearly all actives have a fitted effect of over 50% in size
Numbers stand for hits; [ ] = another dose, or the depositor's remark. Unless noted, calls follow the shape of the dose curve; as a rule, active = well fitted curve in the direction sought with a large enough effect; inconclusive = small, poorly fitted or top-dose-only effect, or another doubt; inactive = no such curve, though single readings can be large; an effect the other way counts as inactive or inconclusive.

Screening S=C(NCCCn1ccnc1)Nc1ccc(Cl)cc1Cl returned PLK1 PBD block inactive, KAT2A inh inactive, HP1b binding inh inactive, PI5P4Ka inh inactive, BAZ2B inh 50.1µM and JMJD2A Tudor inh inactive.
For CCOC(=O)C1=C(C)N(CCCC(=O)O)C(=O)NC1c1ccc(Cl)cc1 (stereo unspecified) the results were PLK1 PBD block inactive, KAT2A inh inactive, HP1b binding inh inactive, PI5P4Ka inh -93, BAZ2B inh inactive and JMJD2A Tudor inh inactive.
COC(=O)c1c(C)oc2ccc(N(C(=O)c3ccncc3)S(=O)(=O)c3c(C)cc(C)cc3C)cc12 was read as KAT2A inh inactive, HP1b binding inh inactive, BAZ2B inh inactive and JMJD2A Tudor inh inactive.
Screening O=C1Nc2ccccc2Oc2cc(Oc3ccccc3)ccc21 returned KAT2A inh inactive, HP1b binding inh inconclusive, BAZ2B inh 45µM and JMJD2A Tudor inh 50µM.
Cc1ccc(C(=O)N2CCC(N3CCN(Cc4ccc(F)cc4)C(=O)C3=O)CC2)cc1 was read as KAT2A inh inactive, HP1b binding inh inactive, BAZ2B inh inactive and JMJD2A Tudor inh inactive.
`CCc1ccc(-c2nc(CS(=O)CC(=O)NC3CCCCCC3)c(C)o2)cc1` (stereo unspecified) gave PLK1 PBD block 29.9µM, KAT2A inh inactive, HP1b binding inh inactive, PI5P4Ka inh inactive, BAZ2B inh inactive and JMJD2A Tudor inh inactive.
For O=c1cc(-c2ccc(F)cc2)nc(SCc2nc(-c3cccc(C(F)(F)F)c3)no2)[nH]1 the results were KAT2A inh inactive, HP1b binding inh inactive, BAZ2B inh inactive and JMJD2A Tudor inh inactive.
CC(C)CC(=O)N1CCN(Cc2cccc(F)c2)CC1 was read as PLK1 PBD block inactive, KAT2A inh inconclusive, HP1b binding inh inconclusive, PI5P4Ka inh inactive, BAZ2B inh 56µM and JMJD2A Tudor inh 4.5µM.
Screening COc1ccc(N2CCN(C(c3cc(OC)ccc3OC)c3nnnn3Cc3ccco3)CC2)cc1 (stereo unspecified) returned PLK1 PBD block inactive, KAT2A inh inactive, HP1b binding inh 15.8µM, PI5P4Ka inh inactive, BAZ2B inh 44.7µM and JMJD2A Tudor inh 50.1µM.
`CCN1C(=O)N/C(=C/c2ccc(C)o2)C1=O` gave PLK1 PBD block inactive, KAT2A inh inactive, HP1b binding inh inactive, PI5P4Ka inh inactive, BAZ2B inh inactive and JMJD2A Tudor inh inactive.
For Cc1ccc(/C=C2\SC(=S)N(NS(=O)(=O)c3ccc(C)cc3)C2=O)cc1 the results were PLK1 PBD block 27µM, KAT2A inh inconclusive, HP1b binding inh inactive, PI5P4Ka inh inactive, BAZ2B inh 50µM and JMJD2A Tudor inh inconclusive.
Screening CCOC(=O)C1=CN(Cc2ccco2)S(=O)(=O)NC1c1ccc(Br)cc1F (stereo unspecified) returned PLK1 PBD block inactive, KAT2A inh inactive, HP1b binding inh inactive, PI5P4Ka inh inconclusive and JMJD2A Tudor inh inactive.
Cc1cccnc1NC(=S)Nc1ccc(F)cc1F was read as PLK1 PBD block inconclusive, KAT2A inh inactive, HP1b binding inh inactive, PI5P4Ka inh inactive, BAZ2B inh inconclusive and JMJD2A Tudor inh inactive.
For CSc1ccccc1C(=O)Nc1ccccc1C(=O)NC(C)C the results were PLK1 PBD block 30µM, KAT2A inh inactive, HP1b binding inh inactive, PI5P4Ka inh inactive, BAZ2B inh inactive and JMJD2A Tudor inh inconclusive.
`O=C(CC12CC3CC(CC(C3)C1)C2)N/N=C/c1ccncc1` gave PLK1 PBD block 27µM, KAT2A inh inactive, HP1b binding inh inconclusive, PI5P4Ka inh inactive, BAZ2B inh inactive and JMJD2A Tudor inh inactive.
CC(C)(C)c1ccc(C(=O)/C(C#N)=C/c2cccs2)cc1 was read as PLK1 PBD block 7.52µM, KAT2A inh inactive, HP1b binding inh inconclusive, PI5P4Ka inh inactive, BAZ2B inh 50.1µM and JMJD2A Tudor inh inconclusive.
Screening O=C(COC(=O)CCN1C(=O)/C(=C\C=C\c2ccccc2)SC1=S)Nc1cc(F)ccc1F returned PLK1 PBD block inactive, KAT2A inh inactive, HP1b binding inh inconclusive, PI5P4Ka inh -51, BAZ2B inh 20µM and JMJD2A Tudor inh 40µM.
COc1ccc(-n2c(-c3ccc(C)cc3)cc3c2CC(C)(C)CC3=O)cc1Cl was read as KAT2A inh inactive, HP1b binding inh inconclusive, BAZ2B inh 5.01µM and JMJD2A Tudor inh 31.6µM.
Screening CC1=CC(C)(C)N2C(=O)C(=O)c3cc(OC(=O)c4ccco4)cc1c32 returned PLK1 PBD block 27µM, KAT2A inh inactive, HP1b binding inh 32µM, PI5P4Ka inh inconclusive, BAZ2B inh 35µM and JMJD2A Tudor inh 35µM.
`CCOC(=O)CC[C@H](NC(=O)Cn1cnc2c(OCc3ccccc3)ncnc21)C(=O)OCC` gave PLK1 PBD block inactive, KAT2A inh inactive, HP1b binding inh inactive, PI5P4Ka inh inactive and JMJD2A Tudor inh inactive.
CCOC(=O)c1ccc(N2CSC3=C(C#N)C(c4ccc(OC)cc4OC)CC(=O)N3C2)cc1 (stereo unspecified) was read as PLK1 PBD block inactive, KAT2A inh inconclusive, HP1b binding inh inactive, PI5P4Ka inh inactive, BAZ2B inh 50µM and JMJD2A Tudor inh inactive.
For C#CCN(C[C@H]1[C@H](OC(=O)NC2CCCC2)[C@H](OC(=O)NC2CCCC2)C[C@@H](C(=O)OC)[C@H]1C(=O)OC)S(=O)(=O)c1ccc(C)cc1 the results were PLK1 PBD block inconclusive and PI5P4Ka inh inactive.
For O=C(Nc1ccc2c(c1)CCC2)c1cnn2c1NC(c1ccco1)CC2C(F)(F)F (stereo unspecified) the results were PLK1 PBD block 27µM, KAT2A inh inactive, HP1b binding inh inactive, PI5P4Ka inh inactive, BAZ2B inh inactive and JMJD2A Tudor inh inactive[11.4 µM].
Screening CCOC(=O)c1ccccc1NC(=O)CSc1ncc(CO)n1Cc1ccc(C)cc1 returned KAT2A inh inactive, HP1b binding inh inactive, BAZ2B inh inactive and JMJD2A Tudor inh inactive.
Screening CC(=O)NCc1ccc(C(=O)CCl)cc1 returned PLK1 PBD block 4.2µM, KAT2A inh inactive, HP1b binding inh inactive, PI5P4Ka inh inactive and JMJD2A Tudor inh inactive.
For O=S(=O)(c1ccccc1)N1CCC(N2CCCCCC2)CC1 the results were PLK1 PBD block inactive, KAT2A inh inactive, HP1b binding inh inconclusive, PI5P4Ka inh inactive, BAZ2B inh inconclusive and JMJD2A Tudor inh 3.98µM.
Screening COc1ccc(NC(=S)N(CCO)Cc2ccccc2)cc1 returned KAT2A inh inactive.
COc1ncc(C2=CC(=O)CC(C)(C)C2)cn1 was read as PLK1 PBD block inactive, KAT2A inh inactive, HP1b binding inh inactive, PI5P4Ka inh inactive, BAZ2B inh inactive and JMJD2A Tudor inh inactive.
COc1ccc(/C=N/n2c(COc3ccccc3)n[nH]c2=S)cc1OC was read as PLK1 PBD block 19µM, KAT2A inh inactive, HP1b binding inh inconclusive, PI5P4Ka inh inactive, BAZ2B inh inactive and JMJD2A Tudor inh 14µM.
